Bioassay records from PubChem.
Shown is part of a subset that was picked to be rich in hits.
D1 mod – allosterically modulates the human D1 dopamine receptor; HEK293 D1, CRE-luciferase, dopamine EC30 potentiation; actives deviate in either direction; B-score at 10 µM; hit rate 5.9% among 58,000; AID 641;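 active = luminescence count or its row- and column-corrected plate score outside the 99.7% band of the plate's sample wells, on either side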
DAT uptake mod – human DAT dopamine uptake with cocaine, either direction. Q01959. LLC-PK1 hDAT cells, [14C]-dopamine uptake with cocaine IC80; actives deviate in either direction. B-score at 10 µM. hit rate 1.3% among 110,000;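 active = Z score or B-score, a plate-position-corrected score, falls beyond the plate's 99.7% confidence bounds, in either direction; inactive = both scores lie inside the 99.7% bounds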;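 also: scored against the spread of the other compound wells on the same plate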
Target sequence (Q01959 whole entry, looked up): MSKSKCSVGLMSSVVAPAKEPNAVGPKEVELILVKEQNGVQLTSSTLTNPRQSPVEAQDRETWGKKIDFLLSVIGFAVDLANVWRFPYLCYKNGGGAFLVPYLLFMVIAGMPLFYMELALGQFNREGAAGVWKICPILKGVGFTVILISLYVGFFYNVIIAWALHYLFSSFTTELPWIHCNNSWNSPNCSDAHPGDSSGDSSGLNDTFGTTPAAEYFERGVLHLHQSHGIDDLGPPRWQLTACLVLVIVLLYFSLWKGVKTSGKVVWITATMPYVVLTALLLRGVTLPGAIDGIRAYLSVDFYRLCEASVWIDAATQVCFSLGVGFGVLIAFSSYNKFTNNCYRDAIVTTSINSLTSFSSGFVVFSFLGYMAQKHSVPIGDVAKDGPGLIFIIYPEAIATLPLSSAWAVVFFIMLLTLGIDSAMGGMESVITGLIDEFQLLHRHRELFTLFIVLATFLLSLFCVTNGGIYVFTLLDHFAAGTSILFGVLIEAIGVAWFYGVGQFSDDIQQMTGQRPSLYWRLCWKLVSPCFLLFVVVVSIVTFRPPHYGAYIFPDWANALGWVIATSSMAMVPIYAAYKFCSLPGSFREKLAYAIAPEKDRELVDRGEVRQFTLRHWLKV
FAK blocker – FAK (human) kinase inhibition; inhibition, %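 (tested at 7 µM)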; hit rate 0.84% among 97,000; biochemical FAK kinase activity assay; Q05397; AID 727; in the data active = inhibition above about 19%;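 also: 0% = DMSO and 100% = reference compound high control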
Mac1 fbg inh – inhibitors of human CD11b/CD18 binding to fibrinogen. inhibition, % at 10 µM. hit rate 0.54% among 93,000. K562 CD11b/CD18 adhesion to fibrinogen, ATPlite luminescence; Mn2+ added to activate the integrin. P05107+P11215;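 active = primary inhibition of 50% or more at 10 µM, then 40% or more on retest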
PTK2B oligo ant – blocks oligomerization of human Pyk2 in cells. hit rate 0.83% among 99,000. z-score (the deposit names both 25 µM and 10 µM). Q293 cells, Pyk2 FERM NanoBiT luminescence; hits give low values. Q14289;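 active = Z-score of -3 or lower, scaled per plate to the spread of control and sample wells; inactive = z-score above -3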;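 also: negative z-score means lost luminescence so less FERM oligomerization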
CD11b adhes enh – CD11b/CD18-fibrinogen binding enhancement | K562 CD11b/CD18 adhesion to fibrinogen, ATPlite luminescence | P05107+P11215 | activation, % at 10 µM | AID 1499 | hit rate 0.07% among 93,000;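 active = 10 µM primary screen giving 50% or more activity, confirmed by 40% or more on retest at that dose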
Starred values were filed as active, the others as inactive; / = no result shown.

SMILES | D1 mod | DAT uptake mod | FAK blocker | Mac1 fbg inh | PTK2B oligo ant | CD11b adhes enh
O=C(NC1CC1)c1cccc(Nc2ccc(-c3ccc4c(c3)OCCO4)nn2)c1 | 0.287 | -0.00256 | -3.0 | 23.9 | -3.35* | -0.2
CS(=O)(=O)N(CC(=O)NCc1ccco1)c1ccc(Cl)c(C(F)(F)F)c1 | -1.01 | -0.695 | -5.8 | 2.6 | 0.06 | -0.5
CSc1nc(N2CCOCC2)c2c3c(sc2n1)CCC3 | 8.53* | -0.0343 | 0.6 | 14.9 | 0.11 | 3.6
CC1(C)CC1C(=O)Nc1ccc([N+](=O)[O-])cc1Br (configuration not stated) | / | / | / | -0.9 | 0.86 | -1.8
Cc1cccc2nc(Cn3c(=O)n(CCC(=O)NCc4ccco4)c(=O)c4ccccc43)cc(=O)n12 | 0.107 | / | / | / | / | /
Cc1nc2ccccn2c1-c1csc(NCc2ccco2)n1 | -3.28* | -0.421 | 2.0 | 2.4 | 0.54 | -6.3
O=C(/C=C/c1ccc(Cl)cc1)NCCN1CCOCC1 | / | -7.83* | -5.5 | / | -0.06 | /
O=C(O)CCOc1ccc2c(c1)OCCO2 | 0.596 | -7.65* | -2.0 | -11.9 | 2.38 | -6.8
Cc1cn(C(=O)c2cccc(Br)c2)c(C)n1 | 7.98* | -0.765 | 1.5 | -13.7 | 0.03 | 7.9
COc1ccc2nc(C)c(C(=O)OCCN(C)C)cc2c1 | 0.14 | / | / | -7.3 | / | -1.3
CCOC(=O)N1CCN(C(=O)c2ccc(Cn3c(=S)[nH]c4cc5c(cc4c3=O)OCO5)cc2)CC1 | -4.14* | -1.28 | -1.7 | / | -2.93 | /
COc1cc(/C=C(/C#N)c2nc3ccccc3[nH]2)ccc1OCC(=O)Nc1ccccc1C(C)C | / | -0.74 | 11.9 | / | -0.17 | /
COc1cccc(NC2=NC3(CCCCC3)N=C(N)N2)c1 | -2.73* | 0.185 | -0.3 | 10.2 | 0.37 | 2.4
O=C(Nc1nc2ccccc2n1CCN1CCCCC1)c1ccco1 | -1.27 | 0.971* | -2.1 | -5.4 | 0.33 | 2.4
O=C(c1cc(-c2ccc(Cl)cc2)on1)N1CCOCC1 | -3.41 | 0.88 | -0.6 | -33.6 | 0.25 | -4.2
CC(C)(C)c1nn2cnnc2n(/N=C/c2ccc(O)cc2)c1=O | / | / | / | -8.5 | 0.91 | 2.7
Cn1c(NCc2ccccc2)nc2c1c(=O)n(Cc1ccc(Br)cc1)c(=O)n2C | / | 1.06 | 1.3 | 3.8 | -0.69 | -0.8
Cc1ccc(-n2nnc3c(=O)n(Cc4cc(C)ccc4C)cnc32)cc1 | 0.442 | 1.59 | 21.7* | / | -0.3 | /
O=C1c2ccc(-c3nc4ccccc4o3)cc2C(=O)N1Cc1ccccc1 | / | / | -1.4 | / | -0.05 | /
O=C(NCCc1c[nH]c2ccccc12)c1cccc(S(=O)(=O)Nc2ccccc2Cl)c1 | / | / | / | 55.8* | / | -5.4
O=C(Cn1ncc2c3ccccc3n(Cc3ccc(F)cc3)c2c1=O)N1CCN(c2ncccn2)CC1 | / | 2.79* | -0.1 | 8.2 | -1.04 | 0.5
O=C(Nc1cccn(Cc2ccc(F)cc2)c1=O)NC1CCCCC1 | / | 2.29* | -4.3 | / | 0.92 | /
CCOC(=O)c1cnn(-c2sc(C(=O)OCC)c(C)c2C(=O)OCC)c1N | -2.45 | -2.49* | -10.4 | / | -0.28 | /
Cc1ccc2c(c1)nnn2C1CCN(C(=O)C2CCCCC2)CC1 | / | -0.311 | / | -1.2 | 0.94 | -4.4
O=C(Nc1cc(Sc2ccccn2)cc([N+](=O)[O-])c1)c1ccc(Cl)cc1 | / | -1.44 | -1.7 | / | -3.71* | /
SMILES | D1 mod | DAT uptake mod | FAK blocker | Mac1 fbg inh | PTK2B oligo ant | CD11b adhes enh
C#CCn1c(S(=O)(=O)Cc2ccccc2Cl)nc(-c2ccccc2)c1-c1ccccc1 | / | -0.363 | -7.0 | 9.6 | -3.53* | -2.6
O=C(CCNc1n[nH]c(=O)[nH]c1=O)N1CCOCC1 | / | -3.36* | 1.8 | 1.4 | 0.01 | 0.6
Cc1nn(-c2cc(N3CCCCC3)ccc2[N+](=O)[O-])c(=O)c2ccccc12 | / | 1.19 | -0.3 | / | -3.76* | /
COc1ccccc1Nc1nc(N)nc(CN2CCN(c3ccccc3)CC2)n1 | -0.09 | 2.51* | -0.7 | 4.3 | -0.39 | -4.4
CC(=O)Oc1cc2oc(=O)c3c(c2cc1Cl)CCC3 | -0.609 | 5.64* | -2.5 | 21.9 | 1.33 | -8.3
CC1(C)Cc2c(sc3nc(SCC(=O)NCc4ccco4)n(-c4ccccc4)c(=O)c23)CS1 | / | 2.83* | -1.4 | -1.4 | 0.83 | -1.2
C=CCOC(=O)C1=C(C)NC(SC)=C(C#N)C1c1ccc(OCC)cc1 (configuration not stated) | / | 0.462 | -0.5 | -2.4 | -3.11* | 0.7
CCc1nc(N2CCN(C(=O)c3ccco3)CC2)c2oc3ccccc3c2n1 | 0.00466 | 2.82* | 5.7 | 0.3 | 0.11 | 1.9
COc1ccccc1/C=C/C(=O)c1cc(Br)ccc1OC(=O)c1ccco1 | / | 2.58* | 1.4 | / | -2.9 | /
COc1ccc(CNc2nc3c(c(=O)n(Cc4ccc(Br)cc4)c(=O)n3C)n2C)cc1 | -2.71* | 0.403 | 5.5 | 23.3 | -1.94 | 3.1
CN(Cc1ccccc1)c1nc(-c2cccc([N+](=O)[O-])c2)nc2ccccc12 | / | / | / | -10.2 | / | -2.3
COC(=O)C1=C(O)C(C(=O)OC)C(c2ccc(C)cc2)C(C#N)(C#N)C1c1ccc(C)cc1 (configuration not stated) | / | -0.746 | -2.3 | / | -1.29 | /
COc1ccccc1N(C)S(=O)(=O)c1ccc(C(=O)OCC(=O)NCc2ccco2)cc1 | / | -0.133 | 9.7 | 2.9 | 0.1 | -2.6
Cc1ccccc1CN(c1ccc(C(=O)N2CCc3ccccc3C2)cc1)S(C)(=O)=O | / | -3.16* | 1.3 | / | -0.63 | /
Cc1[nH]c2ccccc2c1Cc1nnc(SCCC#N)o1 | / | 0.0893 | 11.2 | / | -2.36 | /
CC(C)(C)c1ccc(-c2csc(NNC3=NCCCCC3)n2)cc1 | / | -0.0332 | 1.7 | 88.7* | -0.32 | -4.9
COc1ccccc1N(CCC#N)C(=O)CSc1nc(-c2ccccc2)cn1N | -0.38 | 1.65 | -3.3 | 1.7 | -0.43 | -2.0
CCn1ccc(C(=O)Nc2ccc(Cl)cn2)n1 | -0.0406 | 0.524 | -2.8 | -6.0 | / | -0.4
O=C(Nc1ccc(Cc2ccncc2)cc1)c1ccco1 | -0.0221 | 0.379 | -4.3 | -0.5 | -0.07 | -0.5
COc1ccc(CCN(Cc2cc3cccc(C)c3[nH]c2=O)C(=O)NC2CCCCC2)cc1OC | / | 0.762 | -2.6 | -2.3 | -0.13 | 0.6
Clc1ccccc1CSc1ncccn1 | 1.14 | -0.309 | 2.1 | 11.8 | -0.14 | -1.6
CCNC(=O)CCSc1nc2cc(Cl)ccc2o1 | / | 0.285 | 0.5 | / | -0.12 | /
COc1ccc(C2N=C(c3ccccc3)NC(c3ccccc3)=N2)cc1 | / | 0.42 | 2.3 | / | 0.29 | /
COc1ccc(C2C(C(=O)N3CCCC3)CC(=O)N2c2ccc(OC)cc2)cc1 (configuration not stated) | 0.175 | 0.855 | / | 1.0 | 0.22 | -0.9
CC(C)CCN1C(=O)c2ccc(-c3nc4ccccc4c(=O)o3)cc2C1=O | / | -0.0136 | -0.8 | / | -3.29* | /
O=[N+]([O-])c1ccc(N=Nc2ccc(O)cc2O)cc1 | / | -1.63 | -0.2 | 93.8* | -1.27 | -9.0
Clc1ccc2ncc(-c3nnnn3-c3ccccc3)c(-c3ccccc3)c2c1 | / | 0.0142 | -0.9 | 1.2 | -0.87 | -0.6
